# PubChem BioAssay AID651642 (Sanford-Burnham Center for Chemical Genomics, 2012)
# Active and inactive are the calls of the source.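 The calls were made as follows: active = average half-effect concentration of 10 µM or less in every one of the four cell panels; inactive = the rest.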
# System: HL-1
# Test: protection of cardiomyocytes from stress damage, SAR follow-up, cell-based, panel, H9c2 and HL-1, H2O2, 2-deoxyglucose, ATP luminescence (AID 651642);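 as to activity: plate controls were H2O2 plus DMSO for no effect and cells kept without H2O2 for full effect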
# Conditions: H9c2/HL-1 cardiomyocyte H2O2 oxidative damage, mean of runs; activity: with H2O2, at 0.154 µM; outcome: with H2O2
SMILES,activity,outcome
COc1ccc2nc(-c3cc(OC)c(OC)c(OC)c3)cc(C(=O)NCC(=O)Nc3cccc(C(C)=O)c3)c2c1,-0.983% (active),–
COc1cc(-c2cc(C(=O)NCC(=O)O)c3ccccc3n2)cc(OC)c1OC,-0.263% (inactive),–
COc1cc(-c2cc(C(=O)NCC(=O)Nc3cccc(C(C)=O)c3)c3cc(C)ccc3n2)cc(OC)c1OC,0.0397% (inactive),–
CCOC(=O)c1cccc(NC(=O)CNC(=O)c2cc(-c3cc(OC)c(OC)c(OC)c3)nc3c(Cl)cccc23)c1,-2.82% (inactive),–
COc1cc(-c2cc(C(=O)NCC(=O)Nc3cccc(C(C)=O)c3)c3cc(F)ccc3n2)cc(OC)c1OC,-0.68% (active),–
COc1cc(-c2cc(C(=O)Nc3cccc(C#N)c3)c3ccccc3n2)cc(OC)c1OC,0.75% (inactive),–
COc1ccc2c(c1OC)C(=O)N1c3ccccc3C(=O)N(Cc3ccc(F)cc3)C21 (centres undefined),-2.95% (inactive),–
CCOC(=O)c1cccc(NC(=O)c2cc(-c3cc(OC)c(OC)c(OC)c3)nc3ccccc23)c1,0.2% (active),–
COC(=O)CNC(=O)c1cc(-c2cc(OC)c(OC)c(OC)c2)nc2ccccc12,-2.8% (inactive),–
CCOC(=O)c1cccc(NC(=O)c2cc(-c3cc(OC)c(OC)c(OC)c3)nc3ccc(Br)cc23)c1,0.456% (inactive),–
COc1cc(-c2cc(C(=O)Nc3cccc(C(N)=O)c3)c3ccccc3n2)cc(OC)c1OC,-0.415% (active),–
COc1ccc2c(c1OC)C(=O)N1c3ccccc3C(=O)N(Cc3cccc(C)c3)C21 (centres undefined),-2.16% (inactive),–
CCOC(=O)c1cccc(NC(=O)c2cc(-c3cc(OC)c(OC)c(OC)c3)nc3ccc(F)cc23)c1,5.11% (active),–
CCOC(=O)c1cccc(NC(=O)CNC(=O)c2cc(-c3cc(OC)c(OC)c(OC)c3)nc3ccccc23)c1,-0.899% (inactive),–
COc1ccc2c(c1OC)C(=O)N1c3ccccc3C(=O)N(Cc3cccc(Br)c3)C21 (centres undefined),0.759% (inactive),–
COc1cc(-c2cc(C(=O)Nc3cccc(C(=O)O)c3)c3ccccc3n2)cc(OC)c1OC,1.9% (inactive),–
COc1ccc2nc(-c3cc(OC)c(OC)c(OC)c3)cc(C(=O)Nc3cccc(C(C)=O)c3)c2c1,–,inactive
CCOC(=O)c1cccc(NC(=O)c2cc(-c3cc(OC)c(OC)c(OC)c3)nc3ccc(C)cc23)c1,4.25% (inactive),–
COc1cc(-c2cc(C(=O)Nc3cccc(C(=O)N(C)C)c3)c3ccccc3n2)cc(OC)c1OC,0.987% (active),–
